The subject of assay [1] is HT29 RNF43 G659fs (RNF43 659mut, CRISPR-edited). The assay can be described thus: cell viability activity relative to DMSO (negative = inhibition); higher = more viable cells (less growth inhibition). The following applies: 5 µM; 96 h. The method, then:
(§1)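 Broad Repurposing Library primary screen at a single dose of 5 uM. HT29 sg-Ctrl and HT29 RNF43 G659fs CRISPR-edited isogenic cells were seeded at 2500 cells/well in 384-well plates in duplicate and treated for 96 h. Viability was read by CellTiter-Glo and reported as % activity relative to DMSO, with MG132 as the positive control (negative = growth inhibition).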

Assay [2] deals with HT29 sg-Ctrl (RNF43 wildtype). The description is as above. Particulars: 5 µM; 96 h. The protocol:
as §1

Regarding `CC(NCCC(c1ccccc1)c1ccccc1)c1ccccc1` (configuration not stated), the cell viability activity in assay [1] is -64.5%; in assay [2], -69.7%.

With `CC(C)c1cc(CNc2nc(Nc3cc(C4CC4)[nH]n3)cc(N3CCN(C)CC3)n2)on1`, the figures for the cell viability activity in assay [1] and in assay [2] were -86.1% and -84.3%, respectively.

`CNc1ncc2cc(-c3cc(NC(=O)NCCC(C)(C)C)c(F)cc3C)c(C)nc2n1`: the cell viability activity in assay [1] was -69%; in assay [2], -58.9%.

For the molecule `CCCSc1ccc2[nH]c(NC(=O)OC)nc2c1`, the cell viability activity in assay [1] is -63.8%; in assay [2], -76.8%.

Turning to `S=c1[nH]cnc2nc[nH]c12`, the cell viability activity in assay [1] is -51.6%; in assay [2] it was -49.4%.

Take `O=C1[C@H](Cc2ccc(O)cc2)N2C(=O)CCN(C(=O)NCc3ccccc3)[C@H]2CN1Cc1cccc2ccccc12`: the cell viability activity was -58.4% in assay [1] and -41.8% in assay [2].

The record behind these values is the supplement of paper PMC9177965.
